Assay outcomes (PubChem BioAssay)
Methyltransferases – Primary Screen for Target Class Profiling of Small Molecule Inhibitors of Methyltransferases. purified enzyme, MTase-Glo SAH luminescence; stronger effect = lower value. calls only at 40 µM. 3.9% of 25,000 active; call rule not given here
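Each enzyme was assayed with SAM and its substrate. SAH formation detected by MTase-Glo luminescence; single-point 40 uM screen[…].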
The depositor's hits bear a star; i = inactive; + = active, no number. Only a selection was taken, and hits are over-represented in it overall. On the % scale 0 is the no-effect control and ±100 the full control effect.

SMILES | Methyltransferases
O=C(NCc1ccc2c(c1)OCO2)c1ccc2c(=O)nc3c(-c4ccccc4F)n[nH]n3c2c1 | i
COc1cc2ncnc(-n3nc(-c4ccccn4)nc3N)c2cc1OC | i
CCOc1cccc(C2c3cccn3-c3sc4c(c3CN2C(=O)NCCCOC)CCCC4)c1 (centres undefined) | i
COC(=O)c1cc2n(n1)CC(C)(C(=O)NC1CCCCCC1)N(Cc1ccc(OC(C)C)cc1)C2=O (centres undefined) | i
CC(C)(C)c1cc(/C=C(\C#N)C(N)=S)cc(C(C)(C)C)c1O | +
CCCN1C(=O)c2cc(C(=O)NCCc3ccc(Cl)cc3)nn2CC1(C)C(=O)NC1CCCC1 (centres undefined) | i
CCC1c2ccc(C)n2CCN1C(=O)Nc1ccc(F)c(Cl)c1 (centres undefined) | i
COC(=O)NCCNC(=O)c1cccc(-c2ccc(SC)cc2)c1 | i
COc1ccc(CCN2C(=O)c3ccccc3CC2(C)C(=O)NC2CCCCC2)cc1OC (centres undefined) | i
CS(=O)(=O)N1CC2(CCN(C3COC3)C2)Cc2ccccc21 (centres undefined) | i
O=C(Nc1ccccc1Cl)c1cnc2ccc(C3CCNCC3)cn12 | i
Cc1noc2c(NCCN3CCOCC3)cc(-c3ccsc3)nc12 | i
CC(=O)c1ccc(Nc2nc3c(S(=O)(=O)c4ccc(Br)cc4)nnn3c3ccccc23)cc1 | i
NS(=O)(=O)c1cccc2c1c([N+](=O)[O-])cc1nc(O)c(O)nc12 | +
COc1cccn(CC(=O)N2CCN(c3ccccc3C#N)CC2)c1=O | i
CC(C)CCNC(=O)C1(C)Cn2c(cc3ccccc32)C(=O)N1Cc1ccco1 (centres undefined) | i
COc1ccc(Cn2c(=O)c3ccccc3n3c(-c4ccc(NC(C)=O)cc4)nnc23)cc1 | i
Cc1c(CN2CC[C@H]3CC[C@@H](C2)N3)c(=O)n(-c2ccccc2)n1C | i
COCc1c(O)c(C(=O)O)c(C)c2c1OC(=O)c1c(C)cc(O)c(CO)c1O2 | +
CC(=O)N1CCc2cc(Br)c(S(=O)(=O)NCCN3CCN(c4ccccc4F)CC3)cc21 | i
COc1ccc(N(C)C(=O)c2c(C)oc3c2CN(Cc2ccc(F)cc2)CC3)cc1 | i
Cc1ccccc1CCN1C(=O)c2ccc(-c3ccco3)n2CC1(C)C(=O)NC1CCCCC1 (centres undefined) | i
O=[N+]([O-])c1ccc(-[n+]2nc(-c3ccccc3)nn2-c2ccc(I)cc2)cc1 | +
CC(=O)c1ccc(O[C@@H]2O[C@H](CO)[C@@H](O)[C@H](O)[C@H]2O)cc1 | i
CCCC[C@@]1(C2CCCC2)Cc2cc(OCC(=O)O)c(Cl)c(Cl)c2C1=O | +
SMILES | Methyltransferases
COc1ccc(NC(=O)Cn2nc3n(Cc4ccc(F)cc4)c(=O)c4ccccc4n3c2=O)cc1OC | i
COc1cccc(C(=O)N2CCCC(COc3ccccc3C(=O)N3CCOCC3)C2)c1 (centres undefined) | i
CC(=O)Nc1c2n(c3ccccc13)CC(C)(C(=O)NC1CCCCCC1)N(Cc1ccco1)C2=O (centres undefined) | i
CCOc1ccc(CN2C(=O)c3cc4occc4n3CC2(C)C(=O)NC2CCCCCCC2)cc1 (centres undefined) | i
C=C1C[C@@]23CCC4[C@@](C)(CCC[C@@]4(C)C(=O)OC)C2CC[C@@H]1C3 (some centres undefined) | i
CSc1ccc(CCN2C(=O)CSc3c(c4ccccc4n3C)C2C(=O)NCCC(C)C)cc1 (centres undefined) | i
COc1cc2nc(-c3cc(F)ccc3O)nc(N[C@@H]3CNC[C@H]3C(C)(C)O)c2cc1OC | i
CC1(C)CC[C@]2(C(=O)O)CC[C@]3(C)C(=CCC4[C@@]5(C)C[C@@H](O)[C@H](O)C(CO)(CO)C5CC[C@]43C)C2[C@@H]1O (some centres undefined) | +
C[C@@H]1O[C@@H](O[C@H]2[C@H](O[C@H]3CC[C@@]4(C)C(CC[C@]5(C)C4C=C[C@]46OC[C@@]7(CCC(C)(C)C[C@H]74)[C@@H](O)C[C@]65C)[C@]3(C)CO)O[C@H](CO)[C@@H](O)[C@@H]2O[C@@H]2O[C@H](CO)[C@@H](O[C@@H]3O[C@@H](C)[C@H](O)[C@@H](O)[C@H]3O)[C@H](O)[C@H]2O)[C@H](O)[C@H](O)[C@H]1O (some centres undefined) | i
COc1ccccc1CNC(=O)C1(C)Cn2cnc(C(=O)Nc3ccccc3OC)c2C(=O)N1C1CC1 (centres undefined) | i
O=C1NC(Cc2c[nH]c3ccccc23)C(=O)NC1Cc1c[nH]c2ccccc12 (centres undefined) | i
C=C1C(=O)OC2/C=C(\CO)CC/C=C(\C=O)CC(OC(=O)CC(C)C)C12 (centres undefined) | +
CCOC(=O)c1ccccc1NC(=O)N1Cc2c(sc3c2CCN(C)C3)-n2cccc2C1CC (centres undefined) | i
Cc1cc(C(C#N)c2ccc(Cl)cc2)c(Cl)cc1NC(=O)c1cc(I)cc(I)c1O (centres undefined) | +
CCCN1C(=O)c2c(C(=O)NCc3cccc(C)c3)ncn2CC1(C)C(=O)NCc1ccccc1 (centres undefined) | i
COC(=O)c1ncn2c1C(=O)N(Cc1ccc(SC)cc1)C(C)(C(=O)NCc1ccccc1)C2 (centres undefined) | i
O=C(CCCc1nnc2n3nc(-c4ccccc4)nc3c3ccccc3n12)NCCc1ccccc1 | i
CC1(C(=O)NC2CCCCCC2)Cn2c(cc3occc32)C(=O)N1Cc1ccccn1 (centres undefined) | i
COc1ccc(CCNc2nc3c(S(=O)(=O)c4ccc(C)cc4)nnn3c3ccccc23)cc1OC | i
CC(C)c1cc2c(c(O)c1O)[C@@]13CCCC(C)(C)[C@@H]1[C@H](OC3=O)C2=O | i
CC(=O)c1c(C)cccc1O[C@@H]1O[C@H](CO)[C@@H](O)[C@H](O)[C@H]1O | +
C[C@H](Oc1ccc(S(C)(=O)=O)cc1C(=O)N1CCN(c2ncc(C(F)(F)F)cc2F)CC1)C(F)(F)F | i
CCCn1c(=O)c2ccc(C(=O)NCC(C)C)cc2n2c(SCC(=O)Nc3ccc(C)cc3)nnc12 | i
COc1cc(C(=O)OC[C@H]2O[C@@H](OC(C)(C)C(=O)O)[C@H](O)[C@@H](O)[C@@H]2O)cc(OC)c1O | i
CCCn1c(=O)c2cc(Cl)ccc2n2c(=O)n(CC(=O)Nc3ccc(F)cc3)nc12 | i
SMILES | Methyltransferases
COCCOc1ccc2c(c1)ncn2-c1ccc2cccc(N3CCC(N)CC3)c2n1 | +
COc1ccccc1N1CCN(c2ncnc3n[nH]c(Br)c23)CC1 | +
O=C(O[C@H]1[C@@H]2C[C@@H]3OC[C@@](O)([C@H]2[C@H](O[C@@H]2O[C@H](CO)[C@@H](O)[C@H](O)[C@H]2O)O3)[C@@H]1O)c1ccccc1 | i
CC1CCCC(NC(=O)C2(C)Cn3c(cc4sccc43)C(=O)N2CCc2ccc(Cl)cc2)C1C (centres undefined) | i
COc1cc(O)cc(/C=C/c2cccc(O)c2)c1 | i
C[C@@H]1CN(c2ccc(C(=O)N3CCC(N4CCOCC4)CC3)cn2)C[C@H](C)O1 | i
Cc1ccc(Cn2c(=O)c3ccc(C(=O)NC(C)C)cc3n3c(=O)n(CC(=O)NC4CCCC4)nc23)cc1 | i
Cc1ccc(C)c(N2C(=O)c3cc4occc4n3CC2(C)C(=O)NC2CCCCCC2)c1 (centres undefined) | i
Cc1noc(C)c1-c1nccc2c(=O)cc(-c3ccccn3)oc12 | i
C=C1C(=O)O[C@@H]2/C=C(\CO)CC/C=C(/C=O)C[C@H](O)[C@@H]12 | +
